Source: PubChem BioAssay (NCATS)
For part of these data: Results with a measured potency or affinity are listed apart. Activity calls are given as the source filed them. No rule for the calls is given here.

Key:
[1] = Ebola virus entry assay, green fluorescence channel
[2] = Ebola virus entry assay, blue channel fluorescence
[3] = Ebola virus entry assay, ratio channel
[4] = Ebola virus entry assay, green channel fluorescence
[5] = Ebola virus entry assay, reporter ratio channel; Channel type: primary
[6] = Ebola virus entry assay, blue channel (ratio component)

Measured: efficacy
For efficacy in this document: 0% is about no effect.

CCOC(=O)N1CCC(n2c(=O)[nH]c3cc(Cl)ccc32)CC1
inactive: [1] 43.9% | [2] | [3] | [4] | [5] | [6]

O=c1[nH]c(=O)c2ccccc2o1
inactive: [1] 15% | [2] | [3] | [4] | [5] | [6]

O=C1c2ccccc2S(=O)(=O)N1CCCCN1CCN(c2ncccn2)CC1
inactive: [1] 29.9% | [2] | [3] | [4] | [5] | [6]

CC(C)NC(=O)c1ccc(C=O)cc1
inactive: [1] 10.7% | [2] | [3] | [4] | [5] | [6]

COc1cc(C(=O)NCCCCCC(=O)O)cc(OC)c1OC
inactive: [1] -33.5% | [2] | [3] | [4] | [5] | [6]

CC(O)COc1ccccc1 (stereo not given)
inactive: [1] 11.7% | [2] | [3] | [4] | [5] | [6]

CC1=CC(=O)c2ccccc2C1=O
inactive: [1] 12.6% | [2] | [3] | [4] | [5] | [6]

Cc1cccc(C)c1NC(=O)CN1CCCC1
inactive: [1] 18.6% | [2] | [3] | [4] | [5] | [6]

CC(=O)/C=C/C=C1/C2CCC(C2)C1(C)C (stereo not given)
inactive: [1] -14.5% | [2] | [3] | [4] | [5] | [6]

O=C1c2ccccc2C(=O)C1c1ccc(Br)cc1
inactive: [1] -9.92% | [2] | [3] | [4] | [5] | [6]

CCNC(=O)NCc1cccc(Cl)c1
inactive: [1] 7% | [2] | [3] | [4] | [5] | [6]

Oc1ccc(O)cc1
inactive: [1] 16.5% | [2] | [3] | [4] | [5] | [6]

CCN[C@H]1C[C@H](C)S(=O)(=O)c2sc(S(N)(=O)=O)cc21
inactive: [1] 10.6% | [2] | [3] | [4] | [5] | [6]

Cc1ccc2c(Cl)cc(Cl)c(O)c2n1
inactive: [1] -13.1% | [2] | [3] | [4] | [5] | [6]

O=C(O)CCC(=O)OC[C@@H](NC(=O)C(Cl)Cl)[C@H](O)c1ccc([N+](=O)[O-])cc1
inactive: [1] 19.1% | [2] | [3] | [4] | [5] | [6]

OC[C@H]1O[C@@H](O[C@@H]2[C@@H](CO)O[C@](O)(CO)[C@H]2O)[C@H](O)[C@@H](O)[C@H]1O
inactive: [1] -16.4% | [2] | [3] | [4] | [5] | [6]

CCc1cccc2c(CCO)c[nH]c12
inactive: [1] -22.1% | [2] | [3] | [4] | [5] | [6]

C=C1C[C@H]2[C@@H]3C=C(C)C4=CC(=O)CC[C@]4(C)[C@H]3CC[C@]2(C)[C@@]1(OC(C)=O)C(C)=O
inactive: [1] -35.6% | [2] | [3] | [4] | [5] | [6]

CNC(=O)c1cnn(-c2nc(N)c3ncn([C@@H]4O[C@H](CO)[C@@H](O)[C@H]4O)c3n2)c1
inactive: [1] 20.7% | [2] | [3] | [4] | [5] | [6]

CN1C(=O)CC(c2ccccc2)C1=O (stereo not given)
inactive: [1] 12.2% | [2] | [3] | [4] | [5] | [6]

C/C=C/c1ccc(O)c(OC)c1
inactive: [1] 19% | [2] | [3] | [4] | [5] | [6]

CN1CCN(c2cc3c(nn2)Oc2ccccc2N3C)CC1
inactive: [1] -18% | [2] | [3] | [4] | [5] | [6]

N=C(N)c1ccc(OCCCOc2ccc(C(=N)N)cc2)cc1
inactive: [1] 14.7% | [2] | [3] | [4] | [5] | [6]

CCOC(=O)NNc1nncc2ccccc12
inactive: [1] -15.2% | [2] | [3] | [4] | [5] | [6]

Clc1ccccc1-c1nc(-c2ccncc2)no1
inactive: [1] -9.78% | [2] | [3] | [4] | [5] | [6]

NNc1nnc(NN)c2ccccc12
inactive: [1] -13% | [2] | [3] | [4] | [5] | [6]

Brc1c(NC2=NCCN2)ccc2nccnc12
inactive: [1] -28.5% | [2] | [3] | [4] | [5] | [6]

CCC(=O)c1ccc(O)cc1
inactive: [1] -30% | [2] | [3] | [4] | [5] | [6]

CN(C)CC[C@@H](c1ccc(Cl)cc1)c1ccccn1
inactive: [1] -31.3% | [2] | [3] | [4] | [5] | [6]

CC(C)=CCC/C(C)=C/CC/C(C)=C/C(=O)OCC(=O)[C@@]1(O)CC[C@H]2[C@@H]3CCC4=CC(=O)C=C[C@]4(C)[C@H]3[C@@H](O)C[C@@]21C
inactive: [1] 14.4% | [2] | [3] | [4] | [5] | [6]

O=C1C(CCS(=O)c2ccccc2)C(=O)N(c2ccccc2)N1c1ccccc1 (stereo not given)
inactive: [1] 28.5% | [2] | [3] | [4] | [5] | [6]

CCCCCCCC/C=C\CCCCCCCCN
inactive: [1] 12.8% | [2] | [3] | [4] | [5] | [6]

CCC(=O)Oc1ccc2c(c1)CC[C@@H]1[C@@H]2CC[C@@]2(C)[C@H]1C[C@@H](OC(=O)CC)[C@@H]2OC(=O)CC
inactive: [1] -23.4% | [2] | [3] | [4] | [5] | [6]

CN1CCCN=C1/C=C/c1cccs1
inactive: [1] -15% | [2] | [3] | [4] | [5] | [6]

c1ccc([C@H]2CN3CCSC3=N2)cc1
inactive: [1] -38.1% | [2] | [3] | [4] | [5] | [6]

C/C=C(/C(=C/C)c1ccc(OC(C)=O)cc1)c1ccc(OC(C)=O)cc1
inactive: [1] 15.4% | [2] | [3] | [4] | [5] | [6]

O=c1[nH]c(=O)n([C@H]2C[C@H](O)[C@@H](CO)O2)cc1C(F)(F)F
inactive: [1] 18.2% | [2] | [3] | [4] | [5] | [6]

CCc1cccc2c3c([nH]c12)C(CC)(CC(=O)O)OCC3 (stereo not given)
inactive: [1] 8.5% | [2] | [3] | [4] | [5] | [6]

CCCNC(C)(C)COC(=O)c1ccccc1
inactive: [1] -21% | [2] | [3] | [4] | [5] | [6]

C[C@H](N)[C@H](O)c1cccc(O)c1
inactive: [1] -10.3% | [2] | [3] | [4] | [5] | [6]

CC(=O)N1CCN(c2ccc(O)cc2)CC1
inactive: [1] 19.8% | [2] | [3] | [4] | [5] | [6]

CCCc1ncc(C[n+]2ccccc2C)c(N)n1
inactive: [1] -20.5% | [2] | [3] | [4] | [5] | [6]

NC(=O)NNc1ccccc1
inactive: [1] -21.6% | [2] | [3] | [4] | [5] | [6]

CC1(C)CCC(C)(C)c2cc(NC(=O)c3ccc(C(=O)O)cc3)ccc21
inactive: [1] 21.8% | [2] | [3] | [4] | [5] | [6]

CC(C)c1cc2c(cc1S(=O)(=O)O)[C@@]1(C)CCC[C@@](C)(C(=O)O)[C@@H]1CC2
inactive: [1] -15.6% | [2] | [3] | [4] | [5] | [6]

Nc1ccc(S(=O)(=O)Nc2cnc3ccccc3n2)cc1
inactive: [1] -10.5% | [2] | [3] | [4] | [5] | [6]

O=C1c2ccccc2C(=O)C1c1ccccc1
inactive: [1] 13.2% | [2] | [3] | [4] | [5] | [6]

C/C(=C(\CCOP(=O)(O)O)SC(=O)c1ccccc1)N(C=O)Cc1cnc(C)nc1N
inactive: [1] -17.4% | [2] | [3] | [4] | [5] | [6]

COc1ccc(CN(CCN(C)C)c2ncccn2)cc1
inactive: [1] -18% | [2] | [3] | [4] | [5] | [6]

O=C(O)CNC(=O)c1ccccc1I
inactive: [1] -12.8% | [2] | [3] | [4] | [5] | [6]

Cc1cccc(C)c1NC(=O)C(C)N (stereo not given)
inactive: [1] -28.5% | [2] | [3] | [4] | [5] | [6]

CC(O)Cn1cnc2c1c(=O)n(C)c(=O)n2C (stereo not given)
inactive: [1] 6.04% | [2] | [3] | [4] | [5] | [6]

COc1cc(OC)cc(OC)c1
inactive: [1] -13.9% | [2] | [3] | [4] | [5] | [6]

CCCCCC(N)=O
inactive: [1] 10.6% | [2] | [3] | [4] | [5] | [6]

COc1ccc2c(c1OC)C(=O)O[C@@H]2[C@H]1c2c(cc3c(c2OC)OCO3)CCN1C
inactive: [1] -21% | [2] | [3] | [4] | [5] | [6]

N[C@@H](CSSC[C@H](N)C(=O)O)C(=O)O
inactive: [1] -14.5% | [2] | [3] | [4] | [5] | [6]

CC(=O)OCC(=O)Nc1cc(C#N)cc(NC(=O)COC(C)=O)c1Cl
inactive: [1] 24.6% | [2] | [3] | [4] | [5] | [6]

Clc1ccc(C(Cn2ccnc2)OCc2ccc(Sc3ccccc3)cc2)c(Cl)c1 (stereo not given)
inactive: [1] 29.2% | [2] | [3] | [4] | [5] | [6]

Oc1c(I)cc(Cl)c2cccnc12
inactive: [1] 46.4% | [2] | [3] | [4] | [5] | [6]

NCC(=O)O
inactive: [1] 13.7% | [2] | [3] | [4] | [5] | [6]
